# According to PubChem BioAssay AID2029 (NMMLSC, 2009):
# Screen size: about 320,000 compounds; about 210 (0.066%) were called active.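 How the source made its calls: active means GFP response relative to DMSO above a set limit, near the screen mean plus 3 SD (cut at about 150% in these data); inconclusive means Fewer than 70 cells measured for a yeast strain; inactive means the rest.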 Only a selection was taken, and actives are over-represented in it overall.
# Assay: modulators of CIT2-GFP expression in yeast, primary screen, S. cerevisiae, GFP fusion, multiplex flow cytometry, MLPCN library (AID 2029);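 further: ratio of well median GFP fluorescence to mean of DMSO wells on the plate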
# Details: S. cerevisiae CIT2-GFP strain, 3 h, at 10 µM, active compounds read high, 100 means same as DMSO wells
row,Compound,GFP response vs DMSO
1,CN(CC(=O)Nc1ccc(C(N)=O)cc1)S(=O)(=O)c1ccc2c(c1)OCCO2,110% (inactive)
2,CCc1nc2cccnc2n1-c1ccc(C(=O)O)cc1,102% (inactive)
3,CC(=O)NS(=O)(=O)c1ccc2c(c1)Cc1cc(S(=O)(=O)NC(C)=O)ccc1-2,99.9% (inactive)
4,Cc1ccccc1NC(=O)CSC(=O)c1ccccc1,102% (inactive)
5,Cc1ccc(S(=O)(=O)c2nnn3c2nc(N2CCN(c4ccccn4)CC2)c2ccccc23)cc1,94.5% (inactive)
6,O=C(NC(=S)NC1CCS(=O)(=O)C1)c1cccc([N+](=O)[O-])c1 (stereo unspecified),155% (active)
7,CN1CCC(=NNC(=O)CN(c2cccc(Cl)c2)S(C)(=O)=O)CC1,95.2% (inactive)
8,COc1ccc(-n2nnc3c(=O)n(CC(=O)N4CCC(Cc5ccccc5)CC4)cnc32)cc1,89.3% (inactive)
9,NC(=O)c1oc2ccccc2c1NC(=O)CS(=O)(=O)c1ccccc1,110% (inactive)
10,Cc1cc2cc3c(N)[nH]nc3nc2cc1C,113% (inactive)
11,Cc1cccc(N(C)C(=O)c2cc(S(=O)(=O)N3CCCCC3)c[nH]2)c1,105% (inactive)
12,CC(OC(=O)CNC(=O)c1ccco1)C(=O)Nc1ccc(Cl)cn1 (stereo unspecified),98.1% (inactive)
13,COCC(C)n1c(SCC(=O)NC2CCCCC2C)nc2ccccc2c1=O (stereo unspecified),101% (inactive)
14,Cc1cccc(CSc2ccc(-c3cccs3)nn2)c1,87.4% (inactive)
15,CSCCC(NS(=O)(=O)c1ccc(C)cc1)C(=O)N1CCCC1 (stereo unspecified),90.1% (inactive)
16,Cc1noc(C)c1CSc1nc2cc(S(=O)(=O)N3CCOCC3)ccc2o1,111% (inactive)
17,Cc1cccc(C)c1NC(=O)C(Cl)C(=O)c1ccccc1 (stereo unspecified),87.7% (inactive)
18,O=C(Nc1ccc(-c2cscn2)cc1)C1CCCN(Cc2ccc(CO)o2)C1 (stereo unspecified),97.5% (inactive)
19,COc1cccc(NC(=O)CN(C)C(=O)c2cc(C3CC3)nn2-c2ccccc2)c1,106% (inactive)
20,COc1cc(NS(=O)(=O)c2ccc(N/C=C(\C=O)c3nc4cc(Cl)ccc4o3)cc2)nc(OC)n1,103% (inactive)
21,CN(Cc1ccccc1)C(=O)C(=O)c1cn(CC(=O)N2CCCC2)c2ccccc12,154% (active)
22,CS(=O)(=O)N1CCN=C1SCc1ccc(F)cc1,102% (inactive)
23,Cc1ccc(NC(=O)CN(C)C(=O)COC(=O)C(C)(C)Oc2ccc(Cl)cc2)cc1,109% (inactive)

row,Compound,GFP response vs DMSO
1,COC(=O)COc1ccc2c(=O)c(Oc3ccccc3Br)coc2c1,100% (inactive)
2,C#CCN(N(C)c1ncc(C(F)(F)F)cc1Cl)S(=O)(=O)c1ccc2ccccc2c1,101% (inactive)
3,Cc1ccccc1NC(=O)N1CCCC1C(=O)NCc1ccccc1 (stereo unspecified),113% (inactive)
4,CC[n+]1cc(C)ccc1/C=C/c1ccc(N(C)C)cc1,158% (active)
5,Nc1ccc(OCC(O)C[n+]2ccc(CCS(=O)(=O)[O-])cc2)cc1 (stereo unspecified),90% (inactive)
6,CCn1c(=O)c([N+](=O)[O-])c(NCc2ccc3c(c2)OCO3)c2ccccc21,88.2% (inactive)
7,CCCCn1c(N)c(N2CCOCC2)c(=O)n(CC(=O)NCCc2ccccc2)c1=O,105% (inactive)
8,CCOc1ccc(OCC)c(NC(=O)CSc2nnc(Cn3cnc4ccccc43)n2C)c1,99% (inactive)
9,O=C(COC(=O)C12CC3CC(CC(O)(C3)C1)C2)NC12CC3CC(CC(C3)C1)C2,88.4% (inactive)
10,COc1ccc([C@H]2CC(=O)C=C(/C=C/c3ccc(Cl)cc3)C2)cc1,104% (inactive)
11,COc1ccccc1C(CNC(=O)c1ccc(C)c(S(=O)(=O)N2CCCCC2)c1)N(C)C (stereo unspecified),97.1% (inactive)
12,COCCCNC(=O)[C@H]1N2C(=O)c3ccccc3C2SC1(C)C (stereo partly specified),112% (inactive)
13,COc1ccc(NC(=O)CCn2ccnc2)c(OC)c1,106% (inactive)
14,CCCCCC1CC(COc2ccccc2)OC1=O (stereo unspecified),96.7% (inactive)
15,C=CCNc1nc(Nc2ccc(Cl)cc2)nc(OC)n1,87% (inactive)
16,COc1ccc(N2CCN(C(=O)[C@@H](NC(=O)c3cc(OC)cc(OC)c3)C(C)C)CC2)cc1,95.1% (inactive)
17,O=C(c1cc(COc2c(F)cccc2F)on1)N1CCSCC1,99.2% (inactive)
18,CC1CC1C(=O)OCC(=O)c1c(N)n(C)c(=O)n(C)c1=O (stereo unspecified),97.2% (inactive)
19,O=C(NNc1cc(Cl)ccc1Cl)c1cccnc1Cl,107% (inactive)
20,O=C(COC(=O)Cn1cnc2ccccc2c1=O)NCC12CC3CC(CC(C3)C1)C2,101% (inactive)
21,Cc1nc(-c2ccc(F)cc2)c(CC(=O)Nc2cc(S(=O)(=O)N3CCCCC3)ccc2C)s1,99.9% (inactive)
22,O=C(N/C(=C\c1ccc(O)cc1)C(=O)N1CCCCC1)c1ccccc1,108% (inactive)
23,COc1ccc(Nc2cc(Sc3ccc(OC)cc3)ncn2)cc1,86.2% (inactive)

row,Compound,GFP response vs DMSO
1,CCOC(=O)Cn1c(=O)oc2cc(S(=O)(=O)N(C)Cc3ccco3)ccc21,96.1% (inactive)
2,COc1ccccc1N1CCN(CC(=O)Nc2ccnn2C2CCCC2)CC1,98.2% (inactive)
3,COc1cccc(-c2nc(CS(=O)(=O)CC(=O)NCCc3ccc(OC)c(OC)c3)c(C)o2)c1,102% (inactive)
4,C/C(=N\NC(=O)c1cc2c(s1)CCC(C)C2)c1cccnc1 (stereo unspecified),104% (inactive)
5,COc1ccc(-c2cc(=O)oc3cc(OCC(=O)N[C@@H](Cc4c[nH]c5ccccc45)C(=O)O)ccc23)cc1,110% (inactive)
6,CCCN(C(=O)CSc1nnc(N)s1)c1c(N)n(Cc2ccccc2)c(=O)[nH]c1=O,102% (inactive)
7,O=S(=O)(c1ccc(F)cc1)N1CCN=C1SCc1cccc(F)c1,104% (inactive)
8,CC1CCC(C(C)C)C(=O)/C1=C\c1ccc(NC(=O)CCC(=O)O)cc1 (stereo unspecified),103% (inactive)
9,Cc1ccc(-c2nc(CS(=O)(=O)CC(=O)NCc3ccc4c(c3)OCO4)c(C)o2)cc1,94.3% (inactive)
10,CCSC1=NCCN1S(=O)(=O)c1ccc(F)cc1,151% (active)
11,CCCCCc1nnc(NC(=O)c2ccc(=O)n(C)n2)s1,113% (inactive)
12,O=c1/c(=C/c2ccc(CNS(=O)(=O)c3ccccc3)o2)sc2n1CCN=2,107% (inactive)
13,COc1cc(CO)c(C2(CO)CCCC2)cc1OC,94.8% (inactive)
14,CCOc1cc(CN2CCCC(CO)(Cc3ccc(F)cc3F)C2)ccc1OC (stereo unspecified),98% (inactive)
15,O=C(COC(=O)c1cc(S(=O)(=O)N2CCOCC2)ccc1Cl)NCCc1ccccc1,98.2% (inactive)
16,Cc1cc(NC(=O)/C=C/C(=O)N(CC(=O)NC2CCCC2)c2ccc(F)cc2)no1,96.7% (inactive)
17,CCn1c(/C=C/c2ccc([N+](=O)[O-])o2)nc2ccccc2c1=O,210% (active)
18,CCn1c(SCC(=O)Nc2nc(C)cs2)nnc1C(C)NC(=O)c1ccccc1 (stereo unspecified),101% (inactive)
19,COc1ccc(NC(=O)CC(NC(C)c2ccccc2)C(=O)O)cc1 (stereo unspecified),101% (inactive)
20,O=S(=O)(c1ccc(Br)cc1)N1CCC(c2nc3ccccc3[nH]2)CC1,111% (inactive)
21,CCN(CC(=O)Nc1c(F)cccc1F)C(=O)CN1c2cccc3cccc(c23)S1(=O)=O,104% (inactive)
22,CC(C)(C)n1nc(Cc2cccc3ccccc23)c(C#N)c1N,91.2% (inactive)
23,O=C(NN1C(=O)C2CCCCC2C1=O)c1ccco1 (stereo unspecified),104% (inactive)

row,Compound,GFP response vs DMSO
1,CN(C)CCN(C(=O)C1=COCCO1)c1nc2ccc(Cl)cc2s1,92.3% (inactive)
2,O=C(CN1CCOCC1)N1CCCc2c1c(=O)oc1ccc(OCc3ccccc3)cc21,99% (inactive)
3,CC1Cc2ccccc2N1CC(=O)Nc1ccc2c(c1)OC(F)(F)O2 (stereo unspecified),82.8% (inactive)
4,CCOc1ccc(Nc2nc(Cc3nnc(SCC(=O)c4ccc(C)cc4)o3)cs2)cc1,89.8% (inactive)
5,Cc1ccc2nc(N(CCN(C)C)C(=O)C3=COCCO3)sc2c1,161% (active)
6,COc1ccc(/C=N/NC(=O)C(C)N(c2ccc(OC)cc2)S(C)(=O)=O)cc1 (stereo unspecified),109% (inactive)
7,Cc1c(NC(=O)CSCc2ccccc2)cccc1C(=O)O,106% (inactive)
8,Cc1cc(C)cc(NS(=O)(=O)Cc2ccccc2)c1,103% (inactive)
9,COc1ccc(/C=C(\C#N)c2c[nH]c3ccccc23)cc1,79.6% (inactive)
10,COc1ccc(C(=O)COC(=O)c2c(C)noc2C)cc1Cl,98.9% (inactive)
11,CCCc1nn(C)c2c(=O)[nH]c(-c3cc(S(N)(=O)=O)ccc3OCC)nc12,96% (inactive)
12,Cn1ccc(NC(=O)Nc2ccc(Cl)cc2)n1,95.9% (inactive)
13,C[n+]1ccc(/C=C/c2c[nH]c3ccccc23)cc1,274% (active)
14,CCCCNC(=O)N(O)C1N(/N=C/c2ccc(N(C)C)cc2)C(=S)SC1(C)C (stereo unspecified),105% (inactive)
15,CCOC(=O)CSc1nc(N2CCOCC2)c2c(c1C#N)CC(C(C)C)OC2 (stereo unspecified),104% (inactive)
16,CC(=O)c1ccc(S(=O)(=O)NCc2nnnn2-c2ccccc2)cc1,108% (inactive)
17,C/C(CCC(=O)OC[C@H]1O[C@H](C#Cc2ccccc2)C=C[C@@H]1Oc1ccc(C)cc1)=N\OC[C@@H](O)[C@H]1O[C@@H]2OC(C)(C)O[C@@H]2[C@H]1O,109% (inactive)
18,CCCCC(=O)N(c1ccc(OC)cc1)C1C=CS(=O)(=O)C1 (stereo unspecified),108% (inactive)
19,CC(Oc1ccc(Cl)cc1)c1ccnn1S(C)(=O)=O (stereo unspecified),88.9% (inactive)
20,O=C(O)CC(SCC(=O)Nc1ccc(Br)cc1)C(=O)O (stereo unspecified),101% (inactive)
21,COc1ccc(CN2CC[C@H]3C=CC[C@@H](C(=O)N4CCOCC4)[C@H]3C2=O)cc1OC,99.2% (inactive)
22,Cc1cc(C(=O)CC#N)c(C)n1-c1c(C)n(C)n(-c2ccccc2)c1=O,92.1% (inactive)
